From PubChem BioAssay (EPA / NIEHS)
Where a structure was tested more than once in an assay, its records may differ in their call. Calls of active or inactive are those of the source. Rule for the calls: active = hit-call score of the fitted dose curve at least 0.9, where 1 is the maximum; inactive = score below 0.9.

How the values were obtained:
[1] = APR_HepG2_P-H2AX_72hr: Apredica 72-hour HepG2 Assay for H2AX Phosphorylation (AID 2282916); settings: imaging, actives raise or lower the signal;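 note: phospho-histone H2A.x immunostain intensity per cell marking DNA damage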
How it was run: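 Following 72 hr treatment with 0.39–200 uM compound, HepG2 cells were formaldehyde-fixed, permeabilized and stained for phospho-H2A.x; signal was measured by high-content imaging and fitted bidirectionally against DMSO controls.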

[2] = APR_HepG2_MitoMembPot_72hr: Apredica 72-hour HepG2 Assay for Mitochondrial Membrane Potential (AID 2282917); settings: imaging, actives raise or lower the signal
How it was run: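 Membrane potential read by MitoTracker Red CMXRos (250 nM, 30 min, pre-fixation) fluorescence imaging of HepG2 after 72 hr exposure. Ten concentrations, 0.39–200 uM, duplicate wells, 0.5% DMSO; fitted in both directions against DMSO baseline.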

[3] = APR_HepG2_MitoticArrest_72hr: Apredica 72-hour HepG2 Assay for Mitotic Arrest (AID 2282918); settings: high-content imaging, actives raise or lower the signal
How it was run: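 High-content imaging of fixed human HepG2 cells after 72 h compound exposure (0.39–200 uM, duplicates, 0.5% DMSO); mitotic arrest scored from phospho-histone H3 and nuclear Hoechst staining relative to DMSO.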

[4] = APR_HepG2_MicrotubuleCSK_72hr: Apredica 72-hour HepG2 Assay for Microtubule CSK Stabilty (AID 2282919); settings: HepG2 microtubule cytoskeleton, high-content imaging, actives raise or lower the signal
How it was run: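 Read-out is tubulin fluorescence intensity from high-content imaging of HepG2 cells, with nuclei identified by Hoechst 33342. Treatment lasts 72 h at 0.39–200 uM, and curves are fitted bidirectionally against the DMSO negative control.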

[5] = APR_HepG2_P-H2AX_24hr: Apredica 24-hour HepG2 Assay for H2AX Phosphorylation (AID 2282920); settings: high-content imaging, actives raise or lower the signal
How it was run: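 High-content imaging of phospho-histone H2A.x immunofluorescence, nuclei counterstained with Hoechst 33342, in fixed HepG2 cells. Compounds ran 0.39–200 uM in duplicate for 24 h, final DMSO 0.5%. Signal change fitted both directions against DMSO.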

[6] = APR_HepG2_StressKinase_72hr: Apredica 72-hour HepG2 Assay for Stress Kinase (AID 2282921); settings: HepG2 stress kinase (phospho-c-Jun) imaging, actives raise or lower the signal
How it was run: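 Fluorescence intensity of Cy3-tagged anti-phospho-c-Jun antibody, quantified per cell from Hoechst-defined nuclei across six images per well, served as the read-out following 72 h exposure (0.39–200 uM, 0.5% v/v DMSO).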

[7] = APR_HepG2_StressKinase_24hr: Apredica 24-hour HepG2 Assay for Stress Kinase (AID 2282922); settings: HepG2 stress kinase (phospho-c-Jun) imaging, actives raise or lower the signal
How it was run: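 HepG2, 24 hr dosing, 0.39–200 uM in duplicate, 0.5% DMSO; formaldehyde fix (3.7%), 0.5% Triton X-100; anti-phospho-c-Jun + Cy3 secondary, Hoechst counterstain; ArrayScan imaging; bidirectional curve fit vs DMSO baseline.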

[8] = APR_HepG2_p53Act_72hr: Apredica 72-hour HepG2 Assay for p53 Activation (AID 2282923); settings: high-content imaging, actives raise or lower the signal;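 note: average cellular p53 protein immunofluorescence intensity in HepG2 cells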
How it was run: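 HepG2 monolayers receive test compounds in duplicate at ten concentrations (0.39 through 200 uM) for 72 hr. They are then formaldehyde-fixed, antibody-labelled for p53, Hoechst-stained and imaged, with activity fitted bidirectionally versus DMSO.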

[9] = APR_HepG2_MitoMass_72hr: Apredica 72-hour HepG2 Assay for Mitochondrial Mass (AID 2282924); settings: high-content imaging, actives raise or lower the signal;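 note: MitoTracker Red CMXRos stain intensity per cell imaged as mitochondrial mass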
How it was run: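 HepG2, 72 hr cmpd, 10 conc 0.39–200 uM in dup, DMSO 0.5% v/v. MitoTracker Red CMXRos 250 nM 30 min pre-fix; formaldehyde 3.7% fix 30 min RT. HCS imaging, gain/loss fit vs DMSO.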

[10] = APR_HepG2_NuclearSize_72hr: Apredica 72-hour HepG2 Assay for Nuclear Size (AID 2282925); settings: high-content imaging, actives raise or lower the signal
How it was run: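 HepG2; cpd 0.39–200 uM, 10 conc, duplicate; 72 h; DMSO 0.5% v/v; fix 3.7% formaldehyde 30 min RT; Triton permeabilization; Hoechst 2 ug/mL; HCS imaging 20x; nuclear diameter; gain/loss fit vs DMSO.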

[11] = ATG_CRE_CIS: Attagene CIS-FACTORIAL HepG2 Assay for human cAMP Responsive Element (CRE) binding protein 3 (AID 2282926); settings: HepG2 CRE cis-reporter, Attagene multiplexed mRNA; actives raise or lower the signal
How it was run: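 Multiplexed transcription-unit reporters transfected into HepG2; 24 h dosing; RT-PCR/capillary electrophoresis fluorescence read-out; bidirectional fit vs DMSO.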

[12] = molecular target: CCAAT/enhancer-binding protein beta (Homo sapiens) (UniProt P17676); assay: ATG_C_EBP_CIS: Attagene CIS-FACTORIAL HepG2 Assay for human CCAAT/Enhancer Binding Protein (C/EBP) beta (AID 2282927); settings: HepG2 Attagene cis-factorial transcription factor reporter; actives raise or lower the signal
How it was run: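 Changes in reporter mRNA, rather than exogenous chimeric receptor activity, reflect native C/EBP signalling in transfected HepG2 cells dosed for 24 h; transcripts are detected by RT-PCR and capillary electrophoresis.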

[13] = ATG_CMV_CIS: Attagene CIS-FACTORIAL HepG2 Assay for human CMV (Internal Marker) (AID 2282928); settings: HepG2 CMV promoter reporter, transcription factor profiling; actives raise or lower the signal;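 note: endpoint acts as a background internal control marker rather than a target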
How it was run: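 Endogenous transcription factor activity read in HepG2 via transfected cis-promoter reporter units. After 24 h dosing, reporter mRNA measured by RT-PCR/capillary electrophoresis; gain or loss of signal fit relative to DMSO.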

[14] = ATG_DR4_LXR_CIS: Attagene CIS-FACTORIAL HepG2 Assay for human Liver X Receptor (LXR), DR4 submotif (AID 2282929); settings: HepG2 Attagene DR4 cis-reporter, mRNA transcription; actives raise or lower the signal
How it was run: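 The endpoint is DR4-element-driven reporter transcripts after 24 h chemical exposure of transfected HepG2 cells. These were measured via RT-PCR and capillary electrophoresis, and gain or loss of signal was fitted relative to DMSO controls.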

[15] = molecular target: Aryl hydrocarbon receptor (Homo sapiens) (UniProt P35869); assay: ATG_Ahr_CIS: Attagene CIS-FACTORIAL HepG2 Assay for human Aryl Hydrocarbon Receptor (Ahr) (AID 2282930); settings: HepG2 AhR cis-factorial reporter transcription; actives raise or lower the signal
How it was run: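 HepG2, transient MRTU (cis) transfection, 24 h exposure. RNA → cDNA → PCR → 6-FAM primer extension → HpaI 2 h 37 C → CE. Fit: bidirectional, DMSO baseline.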

[16] = ATG_AP_1_CIS: Attagene CIS-FACTORIAL HepG2 Assay for human Activator Protein 1 (AP-1) (AID 2282931); settings: HepG2 Attagene cis-factorial AP-1 reporter mRNA; actives raise or lower the signal
How it was run: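 Readout is reporter transcript level from endogenous transcription factor activity, quantified by RT-PCR with fluorescent primer extension and capillary electrophoresis. Transiently transfected HepG2 cells, 24 h exposure. Curves fitted both directions versus DMSO.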

[17] = ATG_AP_2_CIS: Attagene CIS-FACTORIAL HepG2 Assay for human Activator Protein 2 (AP-2) (AID 2282932); settings: HepG2 AP-2 cis-reporter, Attagene transcription factor profiling; actives raise or lower the signal
How it was run: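 Step one: transient transfection of HepG2 with reporter transcription units. Step two: 24 h chemical exposure. Step three: RNA extraction, RT-PCR, labelled fragment analysis by capillary electrophoresis; DMSO serves as baseline.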

[18] = ATG_BRE_CIS: Attagene CIS-FACTORIAL HepG2 Assay for human Bone Morphogenetic Protein (BMP) Response Element (BRE) (AID 2282933); settings: HepG2 BMP response element reporter, Attagene transcription factor profiling; actives raise or lower the signal
How it was run: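 Endogenous transcription factor activity at a BMP response element was monitored in transfected HepG2 cells 24 h after dosing. Fluorescent RT-PCR products were resolved by capillary electrophoresis, and activity was fitted in both directions versus DMSO.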

[19] = molecular target: Retinoic acid receptor alpha (Homo sapiens) (UniProt P10276); assay: ATG_DR5_RAR_CIS: Attagene CIS-FACTORIAL HepG2 Assay for human Retinoic Acid Receptor Alpha (RARE), DR5 submotif (AID 2282934); settings: HepG2 Attagene cis-factorial RARE DR5 reporter, mRNA; actives raise or lower the signal;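 for AC50: reporter responds to endogenous RAR alpha beta and gamma in HepG2 not RARA alone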
How it was run: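 HepG2, transient cis-reporter transfection, 24 h exposure. mRNA readout: RT-PCR, FAM label, HpaI cut, capillary electrophoresis. DMSO baseline, gain/loss fitting.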

[20] = molecular target: Transcription factor E2F1 (Homo sapiens) (UniProt Q01094); assay: ATG_E2F_CIS: Attagene CIS-FACTORIAL HepG2 Assay for human E2F Transcription Factor 1 (AID 2282935); settings: HepG2 Attagene cis-reporter, E2F reporter RNA transcripts; actives raise or lower the signal
How it was run: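 Total RNA from 24 h-treated, reporter-transfected HepG2 cells undergoes DNase I treatment, oligo(dT) reverse transcription, PCR and 6-FAM primer extension before capillary electrophoresis.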

Measured: AC50

Retinoic acid receptor alpha (Homo sapiens), sequence (P10276 whole entry, looked up): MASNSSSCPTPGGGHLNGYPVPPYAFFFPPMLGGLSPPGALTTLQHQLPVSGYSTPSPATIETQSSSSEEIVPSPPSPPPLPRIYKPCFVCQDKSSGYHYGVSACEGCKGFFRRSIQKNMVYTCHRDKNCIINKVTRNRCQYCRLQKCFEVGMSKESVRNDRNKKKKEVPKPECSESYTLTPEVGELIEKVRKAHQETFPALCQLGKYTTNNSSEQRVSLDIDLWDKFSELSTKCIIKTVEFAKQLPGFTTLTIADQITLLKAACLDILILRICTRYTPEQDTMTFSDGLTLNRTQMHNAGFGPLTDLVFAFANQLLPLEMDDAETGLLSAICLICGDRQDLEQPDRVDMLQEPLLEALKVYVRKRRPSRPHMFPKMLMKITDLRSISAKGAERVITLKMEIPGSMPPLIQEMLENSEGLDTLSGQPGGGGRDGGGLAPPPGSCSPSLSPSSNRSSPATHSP
CCAAT/enhancer-binding protein beta (Homo sapiens), sequence (P17676 whole entry, looked up): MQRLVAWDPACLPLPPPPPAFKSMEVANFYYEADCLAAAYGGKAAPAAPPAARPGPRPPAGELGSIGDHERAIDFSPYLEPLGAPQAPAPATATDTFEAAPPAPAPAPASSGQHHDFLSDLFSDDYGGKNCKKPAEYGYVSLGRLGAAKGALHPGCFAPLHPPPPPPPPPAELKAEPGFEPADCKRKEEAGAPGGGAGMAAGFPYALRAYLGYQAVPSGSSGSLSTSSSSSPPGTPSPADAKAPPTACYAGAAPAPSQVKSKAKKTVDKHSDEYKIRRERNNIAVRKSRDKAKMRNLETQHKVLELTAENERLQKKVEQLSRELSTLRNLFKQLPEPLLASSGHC
Aryl hydrocarbon receptor (Homo sapiens), sequence (P35869 whole entry, looked up): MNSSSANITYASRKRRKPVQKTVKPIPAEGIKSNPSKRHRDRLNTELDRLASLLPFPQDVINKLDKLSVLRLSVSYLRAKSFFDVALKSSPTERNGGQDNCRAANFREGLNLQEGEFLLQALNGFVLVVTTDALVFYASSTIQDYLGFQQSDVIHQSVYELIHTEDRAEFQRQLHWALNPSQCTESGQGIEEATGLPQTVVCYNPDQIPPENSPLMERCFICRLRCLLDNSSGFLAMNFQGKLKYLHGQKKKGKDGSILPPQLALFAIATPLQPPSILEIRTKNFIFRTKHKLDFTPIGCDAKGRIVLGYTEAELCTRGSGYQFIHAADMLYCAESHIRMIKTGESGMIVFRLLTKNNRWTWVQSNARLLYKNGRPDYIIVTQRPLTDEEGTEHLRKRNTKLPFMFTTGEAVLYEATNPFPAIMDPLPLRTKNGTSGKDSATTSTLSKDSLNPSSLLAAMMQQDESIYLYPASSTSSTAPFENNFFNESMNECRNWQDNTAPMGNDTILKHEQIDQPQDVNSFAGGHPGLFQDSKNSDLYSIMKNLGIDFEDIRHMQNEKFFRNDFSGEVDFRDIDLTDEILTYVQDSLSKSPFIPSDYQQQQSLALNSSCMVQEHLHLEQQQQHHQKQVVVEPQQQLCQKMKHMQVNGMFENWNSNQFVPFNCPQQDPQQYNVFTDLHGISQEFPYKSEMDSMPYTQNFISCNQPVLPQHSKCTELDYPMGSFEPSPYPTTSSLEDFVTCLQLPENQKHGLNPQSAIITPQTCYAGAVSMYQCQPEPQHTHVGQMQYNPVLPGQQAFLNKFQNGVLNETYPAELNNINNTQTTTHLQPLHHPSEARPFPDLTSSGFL
Transcription factor E2F1 (Homo sapiens), sequence (Q01094 whole entry, looked up): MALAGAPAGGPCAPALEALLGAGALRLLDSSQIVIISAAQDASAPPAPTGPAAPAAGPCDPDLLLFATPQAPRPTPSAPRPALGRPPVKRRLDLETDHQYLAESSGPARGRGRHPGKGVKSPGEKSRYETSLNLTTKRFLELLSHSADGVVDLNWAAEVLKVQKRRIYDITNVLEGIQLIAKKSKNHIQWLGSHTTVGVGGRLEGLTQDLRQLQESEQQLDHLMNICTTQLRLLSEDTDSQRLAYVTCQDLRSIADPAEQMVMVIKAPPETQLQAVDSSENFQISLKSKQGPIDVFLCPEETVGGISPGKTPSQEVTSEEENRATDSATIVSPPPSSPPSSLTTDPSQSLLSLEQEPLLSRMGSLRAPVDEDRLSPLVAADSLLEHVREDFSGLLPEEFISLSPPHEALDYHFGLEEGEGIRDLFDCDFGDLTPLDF

CCOC(=O)COc1cc(-c2nn(C)c(OC(F)F)c2Cl)c(F)cc1Cl
inactive: all assays above

COc1ccc(C(=CC(=O)N2CCOCC2)c2ccc(Cl)cc2)cc1OC
active: [11] 10.9 µM | [12] 5.02 µM | [18] 11.9 µM
not listed: [13] | [20]
inactive: all other assays above

COP(=O)(OC)SCn1c(=O)oc2cc(Cl)cnc21
active: [1] 53.8 µM | [3] 68.3 µM | [4] 56.3 µM | [6] 26.3 µM | [11] 18.1 µM | [14] 10.4 µM
not listed: [13] | [19] | [20]
inactive: all other assays above

O=c1ccc(=O)[nH][nH]1
not listed: [9] | [19] | [20]
inactive: all other assays above

CC1=NNC(=O)N(/N=C/c2cccnc2)C1
not listed: [9] | [13] | [20]
inactive: all other assays above

CC(COc1ccc(Oc2ccccc2)cc1)Oc1ccccn1 (stereo not drawn)
active: [4] 82.3 µM | [12] 13.4 µM | [16] 19.1 µM
not listed: [9] | [13]
inactive: all other assays above

CCOP(=O)(NC(C)C)Oc1ccc(SC)c(C)c1 (stereo not drawn)
active: [2] 50.5 µM | [19] 14.2 µM
not listed: [9]
inactive: all other assays above

CCCSP(=O)(OCC)Oc1ccc(Br)cc1Cl (stereo not drawn)
active: [11] 2.33 µM | [12] 1.81 µM | [13] 3.92 µM
not listed: [4] | [20]
inactive: all other assays above

COP(=O)(OC)OC(Br)C(Cl)(Cl)Br (stereo not drawn)
active: [5] 33.4 µM | [7] 32.5 µM
not listed: [8] | [9] | [20]
inactive: all other assays above

CNC(=O)ON=C(C)SC
not listed: [9] | [13] | [19] | [20]
inactive: all other assays above

N#CSCSC#N
not listed: [13] | [20]
inactive: all other assays above

CN(C)C(=O)Nc1cccc(C(F)(F)F)c1
inactive: all assays above

O=[N+]([O-])c1cc(C(F)(F)F)c(Cl)c([N+](=O)[O-])c1Nc1ncc(C(F)(F)F)cc1Cl
active: [1] 1.13 µM | [3] 0.767 µM | [4] 100 µM | [12] 7.85 µM | [14] 11.1 µM | [15] 19.1 µM | [16] 2.7 µM | [18] 2.63 µM
inactive: [2] | [5] | [6] | [7] | [10] | [11] | [12] | [14] | [15] | [16] | [17] | [18] | [19]

CCOP(=S)(OCC)OC(Cl)C(Cl)(Cl)Cl (stereo not drawn)
active: [4] 109 µM | [11] 25.3 µM | [12] 30.3 µM
not listed: [9] | [13] | [20]
inactive: all other assays above
